From PubChem BioAssay
Dicer inh: inhibitors of human Dicer processing of pre-microRNA | 6% of 47,000 active | z-score at 25 µM | cat-ELCCA pre-miR-21 Dicer processing, chemiluminescence; stronger effect = higher value | Q9UPY3; in the data active = z-score above about 3, passing the limit was not always enough;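 note: higher signal means more uncleaved substrate so more Dicer inhibition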
A number is an active result; n = inactive. The entries come from a sample that favours hits as a whole.

SMILES	Dicer inh
O=C(CC1(O)C(=O)N(Cc2ccccc2Cl)c2ccccc21)c1ccc2c(c1)OCCO2 (centres undefined)	n
Cc1cc(Nc2ccc(F)cc2F)nc(N)n1	n
O=C(NNc1c(Cl)cccc1Cl)c1ccc(F)cc1F	n
O=C1Sc2ccc(S(=O)(=O)Nc3ccc(Br)cc3)c3cccc1c23	3.3
Oc1ccccc1/C=N/NC(=S)Nc1cccc(Cl)c1	13
CCCc1ccc(C(=O)NN2CC(=O)N(c3cc(Cl)cc(Cl)c3)CC2=O)cc1	n
COc1ccc(Nc2nc(N)nc(CN3CCCCC3)n2)cc1	n
O=C(CSc1n[nH]c(=O)n1-c1ccccc1)c1ccc(Cl)cc1	n
O=C(O)C1CC(=O)N(c2ccc(Oc3ccccc3)cc2)C1 (centres undefined)	n
CN(/N=C/c1ccccc1Cl)c1ncc(C(F)(F)F)cc1Cl	n
O=C(Nc1ccc2ccccc2n1)Nc1ccccc1F	n
CCOC(=O)c1oc2ccccc2c1CSc1ccccn1	n
O=C(CSc1nnnn1-c1ccccc1)Nc1ccc2c(c1)OCO2	n
FC(F)(F)c1ccccc1-n1cn[nH]c1=S	n
C[C@H]1O[C@@H](n2cc(F)c(=O)[nH]c2=O)[C@H](O)[C@@H]1O	3.1
CC(=O)/C(N=Nc1cc(Cl)cc(Cl)c1)=C(\C)O	n
COc1ccc(C2C3=C(CCCC3=O)N=C3c4ccccc4C(=O)C32)cc1 (centres undefined)	8.7
CCOC(=O)c1c(N/N=C\c2ccccc2[N+](=O)[O-])n[nH]c1C	n
O/N=C1\CCCc2[nH]c3ccccc3c21	5.06
Nc1ccc(-c2nc3ccccc3[nH]2)cc1	n
CCN1C(=O)C2(/C(=C(/O)c3ccc(C)c(F)c3)C(=O)C(=O)N2CCOC)c2ccccc21 (centres undefined)	8.7
NNC(=O)c1cn2cc(C(F)(F)F)cc(Cl)c2n1	4.8
Fc1ccc(NCc2cccnc2)cc1	3.2
CCOC(=O)c1cnc(SCc2ccc(Cl)cc2)nc1N	n
O=c1cc(-c2ccccc2)nc2scc(-c3ccc([N+](=O)[O-])cc3)n12	n
SMILES	Dicer inh
COc1ccc(/C=C/c2nc(-c3ccc(C)cc3)no2)cc1OC	3.8
Cc1cc(NC(=O)C2Sc3nnc(C)n3NC2c2ccc(Cl)cc2)ccc1Br (centres undefined)	3.7
CN(C)c1ccc(/C=N/NC(N)=S)cc1C#N	n
Cc1c(S(=O)(=O)c2ccc(Cl)cc2)csc1C(=O)Nc1ccc2c(c1)C(=O)OC2	n
CC(C)(C)c1ccc(-c2cc(NS(=O)(=O)c3ccccc3)n[nH]2)cc1	n
CS(=O)c1sc(Cl)c2c1C(=O)CCC2 (centres undefined)	n
N#Cc1nn(-c2ccccc2)c(=O)n(Cc2ccccc2)c1=O	n
COc1ccc(Cc2nnc(Nc3ccc(Cl)cc3Cl)o2)cc1OC	3.89
CC(C)S[C@@H]1O[C@H](CO)[C@@H](O)[C@H](O)[C@H]1O	n
CCCCNS(=O)(=O)c1cc(-c2nnc3c4ccccc4c(C)nn23)ccc1C	n
CC(C)C(NS(=O)(=O)c1ccc2c3c(cccc13)C(=O)N2C)C(=O)O (centres undefined)	n
CCCCOC(=O)C1=C(C)NC2=C(C(=O)CCC2)C1c1ccc(Br)cc1 (centres undefined)	n
O=C1c2ccccc2C(=O)N1SSN1C(=O)c2ccccc2C1=O	n
Cn1cc([N+](=O)[O-])c(C(=O)Nc2ccc(Cl)cc2)n1	n
COc1ccc(S(=O)(=O)Nc2cc(OC)c(Cl)cc2OC)cc1	n
CN(C)/C=N/c1nnc(SCc2c(F)cccc2Cl)s1	n
COc1ccc(C2C3=C(CC(C)(C)CC3=O)Nc3cc4c(cc32)OCO4)cc1 (centres undefined)	6.2
O=C(CSc1nc2ccccc2nc1N1CCOCC1)N1CCN(c2cccc(Cl)c2)CC1	3.5
Nc1nc(-c2cccnc2)nn1C(=O)c1ccc(Cl)cc1	n
COC(=O)c1ccccc1C(=O)c1ccc(Cl)cc1	n
O=C(Nc1ccc(OC(F)(F)F)cc1)Nc1ccc2ccccc2n1	n
COCCN1CN=C(NS(=O)(=O)c2ccc(C)cc2)NC1	n
O=[N+]([O-])c1cc(C(F)(F)F)ccc1Sc1cccs1	n
CC(=O)Oc1cc2sc(=O)oc2c2ccccc12	n
ONC=Nc1cc(Cl)c(-n2cccc2)cc1Cl	n
SMILES	Dicer inh
CNC(=S)NNC(=O)c1sc2nc(C)cc(C)c2c1N	4.6
CC1CCc2c(sc(NC(=O)c3ccncc3)c2C(N)=O)C1 (centres undefined)	n
C=CCN(c1ccccc1C1=N/C(=C\c2ccc(Cl)cc2)C(=O)O1)S(=O)(=O)c1ccc(C)cc1	n
COc1ccc(Cc2nc(S(=O)(=O)c3ccccc3)c(NCc3ccccc3)o2)cc1	n
Cc1nnc2c(Oc3ccc(Cl)cc3)nc3ccccc3n12	n
CCc1nc(N)ncc1-c1nnnn1-c1ccccc1	n
Oc1ccc(Oc2ccc(C(F)(F)F)cn2)cc1	n
Cc1sc2c(c1C)C(=O)/C(=C\N(C)C)S(=O)(=O)N2C	n
COc1ccc(/C(O)=C2\C(=O)C(=O)N(CCN3CCOCC3)C2c2ccc(OC)cc2)cc1 (centres undefined)	n
Cc1ccc(C)c(NS(=O)(=O)c2cccc3cccnc23)c1	n
CCOC(=O)c1cc2c(NC(=O)c3cccc(C(F)(F)F)c3)c(C(=O)OCC)sc2nc1C(F)(F)F	n
Cc1cc(C)nc(NS(=O)(=O)c2ccc(NCc3cc(Br)ccc3O)cc2)n1	n
CC(=O)Nc1ccc(NC(=O)c2nccnc2C(=O)O)cn1	n
Cc1nc2ccccn2c1-c1ccnc(SCC(=O)c2cccc(C(F)(F)F)c2)n1	n
Cc1ccsc1C1N=C(N)Nc2nc3ccccc3n21 (centres undefined)	n
Cc1nc2ccccn2c1-c1ccnc(SCC(=O)Nc2ccc(F)cc2)n1	n
COc1ccccc1NC(=S)NNC(=O)NNC(=S)Nc1ccccc1OC	4.4
COc1ccc(OC)c(C2C3=C(CC(C)(C)CC3=O)NC3=C2C(=O)c2ccccc23)c1 (centres undefined)	n
CCOc1ccc(-c2cnc(NCc3ccc(SC)cc3)n2C)cc1	n
O=c1oc2cccnc2n1Cc1ccc(Cl)cc1	n
CC(C)c1ccc(NC(=S)NN)cc1	n
NC(=O)C1=C(O)C(=O)N(C2CCCCC2)C1	n
COc1ccc(-c2noc(COc3cccc(C)c3C)n2)cc1OC	n
Cc1ccccc1NC(=S)N1CCCCC1C (centres undefined)	3.43
Cc1cc(C)cc(Oc2c(C(F)(F)F)oc3cc(O)ccc3c2=O)c1	n
SMILES	Dicer inh
Nc1nc(-c2cccnc2)nn1S(=O)(=O)c1ccccc1	n
Cc1ccccc1/C=C(\C#N)C(=O)OC(C)(C)C	n
CCCC(=O)n1c(=O)oc2cc(Br)ccc21	4
COC(=O)C1=C(C)NC2=C(C(=O)CC(c3ccccc3)C2)C1c1ccccc1Cl (centres undefined)	n
Clc1ccccc1CSC1=NCCCN1C1CCCCC1	n
CCOC(=O)CSCc1noc(COc2ccc(Cl)cc2Cl)n1	n
Cc1ccc(C)n1-c1ccc(-n2c(C)ccc2C)cc1	n
CCOc1ccc2oc(C)c(C(=O)OC)c2c1	n
N#C/C(=C\Nc1ccc(C(F)(F)F)cc1Cl)C(=O)c1ccsc1	n
COc1cc(NC(=O)N2c3ccccc3Sc3ccccc32)c(C(=O)O)cc1OC	n
COc1ccc(-c2nc(-c3ccc(C)cc3)no2)cc1OC	n
O=C(c1ccccc1)c1ccc(-n2cccc2)c([N+](=O)[O-])c1	n
CCCCN1C(=O)C(O)(CC(=O)c2ccc(OCC)cc2)c2cc(Br)ccc21 (centres undefined)	n
CCOC(=O)C(NC(=O)Cc1ccccc1)(Nc1ccc(F)c(Cl)c1)C(F)(F)F (centres undefined)	n
